The record followed here is ChEMBL document CHEMBL3433997, “St. Jude Leishmania screening dataset” (2016).

The target of this experiment is Solute carrier family 2, facilitated glucose transporter member 1 (Homo sapiens) (UniProt P11166). The experiment in a line: ST_JUDE_LEISH: Cytotoxicity at 2uM final concentration against transgenic Leishmania Mexicana promastigotes LmGLUT1 that are glucose transport deficient and complemented with the human glucose transporter GLUT1. Activity is measured by DNA content using SYBR green in vitro. Type of experiment: functional.
Solute carrier family 2, facilitated glucose transporter member 1 (Homo sapiens), sequence (P11166 whole entry): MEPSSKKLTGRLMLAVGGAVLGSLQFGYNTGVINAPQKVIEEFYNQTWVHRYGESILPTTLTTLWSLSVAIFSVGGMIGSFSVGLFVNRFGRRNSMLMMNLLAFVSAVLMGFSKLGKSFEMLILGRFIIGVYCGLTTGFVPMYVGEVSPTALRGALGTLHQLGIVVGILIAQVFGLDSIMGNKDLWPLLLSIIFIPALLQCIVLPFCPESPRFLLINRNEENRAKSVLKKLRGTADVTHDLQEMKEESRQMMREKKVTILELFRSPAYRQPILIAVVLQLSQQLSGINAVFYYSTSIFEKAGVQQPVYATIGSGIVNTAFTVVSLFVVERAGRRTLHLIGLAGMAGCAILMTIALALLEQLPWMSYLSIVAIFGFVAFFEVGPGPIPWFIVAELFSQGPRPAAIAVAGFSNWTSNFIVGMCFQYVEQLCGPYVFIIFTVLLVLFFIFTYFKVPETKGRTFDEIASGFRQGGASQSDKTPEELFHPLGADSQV
In general, inhibition refers to the relative decrease from the control value, in per cent. In the case of `CCOc1ccc(/C=C/C(=O)Nc2cccc3c2CCN(C)C3)cc1`, the inhibition came out at 8.24%.

Take `c1cc(CN2CCN(CCN3CCOCC3)CC2)cc(-c2ccc(-c3nc4ccccc4[nH]3)cc2)c1`: the inhibition was 10.9%.

With `Cc1nn(-c2ccccc2)nc1C(=O)N(Cc1ccc(-c2ccc(CNCCc3ccc(S(C)(=O)=O)cc3)cn2)cc1)C(C)CN(C)C` (centres undefined), the inhibition came to 0.95%.

Turning to `O=C(NC1CCN(CC2(c3ccc(Cl)cc3)CCCCC2)CC1)c1cc[nH]n1`, the inhibition amounted to 3.86%.

On to `CC1CCc2c(C(=O)Nc3c(F)cc(F)cc3Br)csc2C1` (centres undefined), for which the inhibition is -0.18%.

Turning to `CCN(CC)CCN(Cc1ccc(-c2ccc(C(F)(F)F)cc2)cc1)C(=O)Cn1c(CCc2ccccc2F)nc(=O)c2ccccc21`, the inhibition came to 3.8%.

For `CCN(CC)CCN(Cc1ccc(-c2ccc(C(F)(F)F)cc2)cc1)C(=O)c1c[nH]c2ccc(Br)cc12`, the inhibition was 1.48%.

`CCn1c(-c2nonc2N)nc2c(-c3cccc(NC(=O)Nc4cccc(C(F)(F)F)c4)c3)ncc(OCCCN)c21`: the inhibition is 2.47%.

As to `COc1ccc(-n2nc(C(=O)NCCC3=CCCCC3)c3ccccc3c2=O)cc1`, the inhibition turned out to be 0.62%.

For the molecule `O=C(Nc1ccc(Oc2ccccc2)cc1)N(CCN1CCCC1)Cc1ccc(-c2ccc(CN3CCNCC3)cc2)cc1`, the inhibition worked out at 0.02%.

For `CCCC(C(=O)OCCN(CC)CC)(c1ccc(Cl)cc1)c1ccc(Cl)cc1`, the inhibition turned out to be 4.77%.

`O=C(CCc1nc2c(cnn2-c2ccccc2)c(=O)[nH]1)NC1CCSc2ccccc21` (centres undefined): the inhibition was 0.18%.

Turning to `Cc1cc(NS(=O)(=O)c2cccc(C(C)N3CCC(N4CCCC4)CC3)c2)ccc1C(C)C` (centres undefined), the inhibition was 6.44%.

As for `CC(C)CCNC(=O)C1Cc2c([nH]c3ccc(Br)cc23)C2(CCN(CCc3ccccc3)CC2)N1` (centres undefined), the inhibition was determined as 1.72%.
